Screening results deposited in PubChem BioAssay by several laboratories.
PABP polyA inh: blocks human PABP binding to poly(A) RNA | P11940 | fluorescence polarization | inhibition, % at 35 µM | actives 1% (n = 290,000);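 further: calls also rest on retests at 20 µM and on dose response follow-up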
PERK inh: inhibitors of human PERK kinase; Q9NZJ5; CHO PERK-DD fusion, SEAP luminescence translation reporter; inhibition, % at 5.6 µM; actives 0.17% (n = 220,000); AID 1416;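 active means inhibition above the mean inhibition of all tested compounds plus 3 SD, set separately per screening campaign, cut at about 2.9% in these data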;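 further: PERK kinase domain activated by AP20187 dimerizer at 100 nM; 0% = DMSO with dimerizer and 100% = rapamycin at 8.4 µM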
MLLE-PAM2 inh: blocks PAM2 peptide binding to the PABP1 MLLE domain. P11940. GST-MLLE / FITC-PAM2 fluorescence polarization. inhibition, % at 20 µM. actives 0.36% (n = 360,000). AID 588489; in the data active means inhibition above about 35%, passing the limit was not always enough;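 further: plate controls were DMSO wells with GST-MLLE for no effect and wells lacking GST-MLLE protein for full effect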
eIF4E-4G inh: blocks eIF4E binding to eIF4G | inhibition, % at 21.7 µM | actives 0.37% (n = 220,000) | TR-FRET eIF4E-eIF4GI(517-606) binding, 2 h | AID 782 | P63073+Q04637;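 active means inhibition above about 30%, limit read from the data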;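 further: 0% = full FRET control wells and 100% = background wells lacking eIF4GI fragment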
eIF4H FP inh: inhibitors of RNA binding by human eIF4H | eIF4H fluorescence polarization binding assay | inhibition, % at 35 µM | actives 0.94% (n = 290,000) | AID 2012;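 further: calls also rest on retests at 20 µM and on dose response follow-up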
* marks the source's active call; other numbers are inactive results; ? = inconclusive; · = not tested or not shown; + = active, no number; [ ] = another dose, or the depositor's remark. In the library only some 1.6% were active in any assay of this set; here they are far more common. Unless noted, how the calls were made is not given here.

SMILES | PABP polyA inh | PERK inh | MLLE-PAM2 inh | eIF4E-4G inh | eIF4H FP inh
Cc1ccc(OCC(=O)c2cc(C)n(C)c2C)c([N+](=O)[O-])n1 | 8 | 0 | -1 | -7 | 76*
COc1ccc(NC(=O)Cn2nnc(-c3ccccc3NC(=O)C3CC3)n2)cc1 | 1 | -1 | 2 | 0 | -9
NS(=O)(=O)c1ccc(NC(=O)COC(=O)c2ccc3c(c2)OCCO3)cc1 | 61* | 1 | 21 | 1 | +
CC12CC3(C)CC(C)(C1)CC(C(=O)NCC(=O)O)(C2)C3 | -1 | 1 | 18 | 2 | 6
COc1cccc(CNC(=O)c2ccc(S(=O)(=O)N3CCOCC3)cc2)c1 | · | · | 12 | · | ·
COc1cc(/C=C2\SC(=O)N(Cc3ccc(Cl)cc3)C2=O)cc([N+](=O)[O-])c1O | 5 | 0 | -5 | 61* | 15
CCc1ccc(C(=O)CSc2ncn[nH]2)cc1 | 10 | 1 | 29 | 32* | -6
Cc1ccc(NC(=O)CSc2ccc(S(=O)(=O)N3CCCC3)cn2)cc1F | · | · | 15 | · | ·
COc1ccc2cc(C(c3nnnn3Cc3ccc(F)cc3)N3CCCCCC3)c(=O)[nH]c2c1 (stereo not drawn) | 28 | 1 | -2 | -1 | 2
CCC(C)C(NC(=O)C1CCC(C)CC1)C(=O)NCCCN1CCCCC1CC (stereo not drawn) | -8 | 1 | -8 | 0 | 1
COc1cc(Nc2nc3ccccc3n3nnnc23)cc(OC)c1OC | 87* | 1 | -30 | 4 | 80*
O=C(NC(=S)Nc1cccc2c(O)cccc12)c1ccccc1[N+](=O)[O-] | 34* | · | 17 | · | 75*
Cc1ccccc1C(=O)N1CCC(C(=O)Nc2ccc(S(=O)(=O)N3CCCC3)cc2)CC1 | -8 | 0 | -39 | -12 | -17
CC(NC(=S)NC(=O)c1cccs1)c1ccccc1 (stereo not drawn) | · | · | 22 | · | ·
CCN(CC)S(=O)(=O)c1cccc(-c2nnc(SCC(=O)c3cc(C)n(C4CC4)c3C)o2)c1 | 86* | · | -113 | · | 70*
COc1ccc(NS(=O)(=O)c2cccc(NC(=O)CCC(=O)c3ccc(Cl)cc3)c2)cc1 | 60 | 0 | -4 | 3 | +
CN(CCOC(=O)/C=C/c1ccco1)Cc1ccccc1 | 46* | 0 | 10 | 14 | 90*
Cc1occc1C(=O)NCc1ccco1 | 3.9* | 0 | -4 | -1 | 58*
COC(=O)c1ccc(OC(=O)c2ccc(OC)cc2)c(OC)c1 | 6.3* | 0 | 16 | 2 | 53*
O=C(CSc1ccccn1)Nc1ccc2c(c1)C(=O)c1ccccc1C2=O | -8 | 1 | 14 | 15 | 13
CCCCCc1c(O)nc(SCCN(C)C)[nH]c1=O | 1 | 2 | 2 | 1 | -8
CN1CCN(CCCNc2c(C=O)c(=O)[nH]c3ccccc23)CC1 | 38 | · | -13 | · | 0
CC1CCCC(NC(=O)COC(=O)c2ccccc2[N+](=O)[O-])C1C (stereo not drawn) | -2 | 0 | -6 | 5 | 4
Cc1cc(=O)cc(C)n1-c1ccc(F)cc1F | 18* | 0 | 2 | -4 | 77
CC(C)OC(=O)c1nn2c(C(F)(F)F)cc(-c3ccco3)nc2c1Cl | 12 | 1 | -66 | 0 | 18
SMILES | PABP polyA inh | PERK inh | MLLE-PAM2 inh | eIF4E-4G inh | eIF4H FP inh
Cc1cc(C)c(NC(=O)C(C)(C)C)c(Cl)c1 | 5 | -1 | 2 | -8 | 2
O=c1cc(-c2ccc(O)cc2)oc2c(-c3c(O)cc(O)c4c(=O)cc(-c5ccc(O)cc5)oc34)c(O)cc(O)c12 | · | · | -7 | · | ·
O=C(O)C1Sc2[nH]c(=O)sc2C2c3cc(Br)ccc3OC(=O)C12 (stereo not drawn) | ? | 1 | 18 | -3 | ?
CCc1nn2c(=O)cc(COc3ccc(/C=C4\C(=N)N5N=C(C)SC5=NC4=O)cc3)nc2s1 | + | 0 | -3 | 21 | 70*
Cc1nc(C)c(C(=O)N2CCCC(C(=O)c3ccc4ccccc4c3)C2)s1 (stereo not drawn) | 2 | · | -13 | · | 0
CC(CN1CCCCCC1)C(=O)NN (stereo not drawn) | 82* | -1 | -13 | -3 | +
O=C(O)CC(Cc1ccccc1)C(=O)NCC12CC3CC(CC(C3)C1)C2 (stereo not drawn) | 32 | 3.2* | 9 | 3 | -5
Cc1nc(NC(=S)Nc2ccccc2)sc1C | -7 | 0 | 37* | -3 | -4
O=C(COc1ccccc1)N/N=C/c1ccc([N+](=O)[O-])o1 | 69* | 1 | 6 | 3 | 51*
Cn1cnc([N+](=O)[O-])c1S(=O)(=O)Oc1ccc(Cl)cc1 | · | · | 41* | · | ·
CCC(CO)NC(=O)c1cc2c(s1)CCC2 (stereo not drawn) | 42 | 1 | 5 | 2 | 82
CCCNC(=O)c1cc2ccccc2c(=O)o1 | -13 | 0 | -2 | 20 | -4
CCOC(=O)c1ccc2c(c1)C1C=CCC1C(C(=O)O)N2 (stereo not drawn) | 82* | 0 | · | 47* | 92*
Cc1ccc(C(=O)CSc2ncnc3sc4c(c23)CCCC4)cc1 | -4 | 2 | 8 | 33* | 0
CCCCCNC(=O)CSC1=N/C(=C\c2ccc(Cl)c(Cl)c2)C(=O)N1CC | -5 | 3.0* | 28 | -12 | -2
Cc1ccc(CN2C(=O)N/C(=C/c3ccc4c(c3)n(C)c(=O)n4C)C2=O)cc1 | 6 | 0 | · | 0 | -12
CC1(c2nc3ccccc3[nH]2)CCC(=O)N1Cc1ccc(F)cc1 (stereo not drawn) | · | · | -1 | · | ·
CCn1ncc(Cl)c1C(=O)NC(=S)Nc1ccccc1Br | -2 | · | 28 | · | 2
NC(=S)N/N=C/c1ccc(/C=N/NC(N)=S)cc1 | 2 | 3.5* | -22 | 0 | 3
N#Cc1c2ccc(OCC(N)=O)cc2n2ccccc12 | -5 | 0 | 35 | 4 | 32
C/C(=N\NC(N)=O)c1c(F)cccc1F | -10 | 1 | 11 | 0 | 5
CC(C)c1ccc(NC(=S)NN2C(C)CCCC2C)cc1 (stereo not drawn) | -1 | 0 | -7 | 0 | -7
CC[n+]1c(/C=C/c2c[nH]c3ccccc23)ccc2cc(C)ccc21 | -5 | -1 | · | 32* | ?
O=C(O)c1ccc(N2C(=O)CC(SC(=NCc3ccc4c(c3)OCO4)Nc3ccc(F)cc3)C2=O)cc1 (stereo not drawn) | 0 | 2 | 3 | 4 | -8
Cc1cc(NC(=O)CSCC(=O)OCc2nnc(-c3ccccc3)o2)no1 | -8 | · | 19 | · | -4
SMILES | PABP polyA inh | PERK inh | MLLE-PAM2 inh | eIF4E-4G inh | eIF4H FP inh
O=C(NNc1ccccc1F)c1ccccc1 | 10 | 5.0* | 7 | 2 | 21
Nc1ncnc2c1ncn2[C@@H]1O[C@H](COP(=O)(O)O)[C@@H](O)[C@H]1O | 7 | · | -1 | · | 0
CCOC(=O)c1sc2nc3c(cc2c1N)COC(C)(CC)C3 (stereo not drawn) | 2 | 0 | 14 | 1 | 2
O=C(O)c1cccc(-c2ccc(/C=c3/sc4nc5ccccc5n4c3=O)o2)c1 | 48 | 0 | -134 | 39* | 60
CN(CC1CCOCC1)C(=O)CC1C(=O)NCCN1Cc1ccc(Cl)c(F)c1 (stereo not drawn) | 3 | 0 | 11 | 0 | 20
O=C(NC(Cc1ccccc1)C(=O)O)/C(=C\c1ccccc1F)NC(=O)c1ccccc1 (stereo not drawn) | 0 | 2 | 3 | -1 | -9
COc1ccc(C(CNC(=O)c2cc3c(s2)CCC(C)C3)N2CCCC2)cc1 (stereo not drawn) | · | · | -3 | · | ·
